The record followed here is PubChem BioAssay.

In assay [1] the target is Cell division control protein 42 homolog (Homo sapiens) (UniProt P60953). Put plainly: inhibition of fluorescent GTP binding to constitutively active Cdc42 – biochemical, multiplex bead flow cytometry, Bodipy-FL-GTP, dose response (AID 1333;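 active means fitted half-maximal concentration within the tested dose range, moderate curve steepness, a statistically real signal drop, and little compound fluorescence or tag-binding interference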). For orientation: A flow cytometer gives signals particle by particle.
Sequence of Cell division control protein 42 homolog (Homo sapiens) (P60953 whole entry, looked up): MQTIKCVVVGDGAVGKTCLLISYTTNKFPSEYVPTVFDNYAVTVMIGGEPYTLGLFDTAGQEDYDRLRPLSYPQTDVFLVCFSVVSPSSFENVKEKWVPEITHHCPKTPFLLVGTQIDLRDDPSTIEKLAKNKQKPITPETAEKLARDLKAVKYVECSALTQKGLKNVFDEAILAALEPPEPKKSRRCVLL
For assay [2] the target is unchanged. Put plainly: inhibition of fluorescent GTP binding to wildtype Cdc42 – biochemical, multiplex bead flow cytometry, Bodipy-FL-GTP, dose response (AID 1334). The following applies: bead-based flow cytometry, Bodipy-FL-GTP binding to GST-Cdc42; at 100 µM (top of the series) unless noted.
Assay [3] deals with GTPase HRas (Homo sapiens) (UniProt P01112). Nature of the assay: Ras wt fluorescent GTP loading blockade – biochemical, wildtype, multiplex bead flow cytometry, dose response (AID 1335;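 active means fitted half-maximal concentration within 10 nM to 100 µM, steepness 0.5 to 2, significant signal drop, low assay interference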). Conditions: bead-based flow cytometry, Bodipy-GTP binding to GST-Ras; at 100 µM (top of the series) unless noted.
Sequence of GTPase HRas (Homo sapiens) (P01112 whole entry, looked up): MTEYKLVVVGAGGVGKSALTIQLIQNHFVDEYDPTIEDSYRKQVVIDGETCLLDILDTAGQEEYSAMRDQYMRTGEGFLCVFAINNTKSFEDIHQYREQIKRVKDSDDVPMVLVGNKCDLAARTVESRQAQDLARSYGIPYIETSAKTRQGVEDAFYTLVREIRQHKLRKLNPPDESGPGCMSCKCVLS
For assay [4], the system named is Ras-related protein Rab-7a (dog), GTP binding. Nature of the assay: blockers of fluorescent GTP binding to Rab7 – biochemical, wildtype, multiplex bead flow cytometry, dose response (AID 1336; call rule not given here).
Assay [5] deals with Ras-related C3 botulinum toxin substrate 1 (Homo sapiens) (UniProt P63000). Put plainly: inhibition of wildtype Rac1 nucleotide loading – biochemical, multiplex bead flow cytometry, dose response (AID 1340;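 active means dose curve with midpoint inside tested range, moderate steepness, plateau gap beyond fit error, low compound glow and bead-link interference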). The following applies: GST-Rac1 beads, Bodipy-FL-GTP binding; at 100 µM (top of the series) unless noted.
For assay [6], the target named is GTPase HRas (Homo sapiens) (UniProt P01112). Put plainly: blockade of GTP loading onto mutant Ras – biochemical, activated mutant, multiplex bead flow cytometry, dose response (AID 1341;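 active means dose-response curve with midpoint inside the tested range, moderate steepness, significant amplitude and little compound fluorescence or bead-attachment interference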;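 further: GST-tagged constitutively activated Ras mutant immobilized on beads and multiplexed with other GTPases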).

For part of these data: Potency and affinity values are given separately. Active and inactive are the calls of the source.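 How the source made its calls, unless noted: active means fitted half-maximal concentration within the tested range, moderate curve steepness, significant signal drop, and little compound fluorescence or bead-linkage interference; inactive means the rest.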

Regarding `OCC(CO)(CO)NCc1ccc(-c2ccccc2)cc1`, the molecule was classed as inactive in assay [1], in assay [4] and in assay [6]. Moreover, the fluorescence, percent of control (lower = inhibition) in assay [2] worked out at 49.9%. Further, the GTP binding, percent of control in assay [3] is 65.6%. Besides, the GTP binding signal, raw median fluorescence (lower = inhibition) (MCF (arbitrary fluorescence units)) in assay [5] is 214.

`CCOc1ccc2nc(NC(=O)CSc3nc(-c4ccccc4)c(C#N)c(=O)[nH]3)sc2c1`: the result in assay [1], in assay [4] and in assay [6] was inactive. The fluorescence, percent of control (lower = inhibition) in assay [2] is 25.1%. In assay [3], this molecule came in with a GTP binding, percent of control of 70%. Besides, the GTP binding signal, raw median fluorescence (lower = inhibition) (MCF (arbitrary fluorescence units)) in assay [5] was 240.

Take `COc1cc(/C=C/C(=O)Nc2ccc3nc4n(c(=O)c3c2)CCCC4)cc(OC)c1OC`: the call in assay [1], in assay [4] and in assay [6] was inactive. Also, in assay [2], the fluorescence, percent of control (lower = inhibition) is 32.7%. The GTP binding, percent of control in assay [3] is 72%. The molecule also returned a GTP binding signal, raw median fluorescence (lower = inhibition) (MCF (arbitrary fluorescence units)) in assay [5] of 200.

Take `CCc1nnc2c(N(C)C)nc3ccccc3n12`: the result in assay [1], in assay [4] and in assay [6] was inactive. In addition, the fluorescence, percent of control (lower = inhibition) in assay [2] amounted to 34.8%. The molecule further showed a GTP binding, percent of control in assay [3] of 76.3%. Besides, in assay [5], the GTP binding signal, raw median fluorescence (lower = inhibition) (MCF (arbitrary fluorescence units)) amounted to 168.

Regarding `Cn1nc(C(=O)Nc2cccnc2)c2ccccc2c1=O`, the molecule was classed as inactive in assay [1], in assay [4] and in assay [6]. In addition, in assay [2], the fluorescence, percent of control (lower = inhibition) came to 49%. The molecule further yielded a GTP binding, percent of control in assay [3] of 111%. Further, the GTP binding signal, raw median fluorescence (lower = inhibition) (MCF (arbitrary fluorescence units)) in assay [5] stood at 135.

With `CCCCOc1cccc(C#CC(=O)c2ccc([N+](=O)[O-])cc2)c1`, the call in assay [1], in assay [4] and in assay [6] was inactive. In assay [2], the fluorescence, percent of control (lower = inhibition) stood at 59.2%. In addition, the GTP binding, percent of control in assay [3] came to 182%. The molecule further displayed a GTP binding signal, raw median fluorescence (lower = inhibition) (MCF (arbitrary fluorescence units)) in assay [5] of 128.

`O=C(NCc1cccnc1)c1cccn2c(=O)c3sccc3nc12`: the molecule was called inactive in assay [1], in assay [4] and in assay [6]. Besides, in assay [2], the fluorescence, percent of control (lower = inhibition) worked out at 32.5%. For the same molecule, the GTP binding, percent of control in assay [3] came to 74.9%. Further, in assay [5], the GTP binding signal, raw median fluorescence (lower = inhibition) (MCF (arbitrary fluorescence units)) came out at 162.

As to `CCc1ccc(OCc2cccc(C(=O)O)c2)cc1`, the outcome in assay [1], in assay [4] and in assay [6] was inactive. Besides, the fluorescence, percent of control (lower = inhibition) in assay [2] turned out to be 58.6%. The molecule also displayed a GTP binding, percent of control in assay [3] of 87.5%. Further, the GTP binding signal, raw median fluorescence (lower = inhibition) (MCF (arbitrary fluorescence units)) in assay [5] was determined as 32.6.

With `CS(=O)(=O)Nc1ccc(Br)cc1C(=O)c1ccccc1`, the molecule was classed as inactive in assay [1], in assay [4] and in assay [6]. The fluorescence, percent of control (lower = inhibition) in assay [2] is 46.4%. The same molecule yielded a GTP binding, percent of control in assay [3] of 59%. The molecule also showed a GTP binding signal, raw median fluorescence (lower = inhibition) (MCF (arbitrary fluorescence units)) in assay [5] of 205.

Turning to `Nc1ccc2c(c1)C(=O)C(=O)c1ccccc1-2`, the molecule was called inactive in assay [1], in assay [4] and in assay [6]. The fluorescence, percent of control (lower = inhibition) in assay [2] stood at 22.1%. In assay [3], the GTP binding, percent of control was determined as 57.5%. This molecule also gave a GTP binding signal, raw median fluorescence (lower = inhibition) (MCF (arbitrary fluorescence units)) in assay [5] of 73.8.

With `O=C(Nc1ccccc1F)c1ccccc1-c1ccccc1`, the molecule was classed as inactive in assay [1], in assay [4] and in assay [6]. Moreover, in assay [2], the fluorescence, percent of control (lower = inhibition) was 47.5%. This molecule also showed a GTP binding, percent of control in assay [3] of 60.2%. This molecule also returned a GTP binding signal, raw median fluorescence (lower = inhibition) (MCF (arbitrary fluorescence units)) in assay [5] of 203.

On to `COc1ccc2c(C(=O)O)cn(CCOc3ccccc3C)c2c1`, for which the call in assay [1], in assay [4] and in assay [6] was inactive. Also, the fluorescence, percent of control (lower = inhibition) in assay [2] was found to be 64.6%. For the same molecule, the GTP binding, percent of control in assay [3] was 214%. For the same molecule, the GTP binding signal, raw median fluorescence (lower = inhibition) (MCF (arbitrary fluorescence units)) in assay [5] was determined as 59.2.

In the case of `COc1cccc(/C=N/Nc2nn3cnnc3c3ccccc23)c1`, the outcome in assay [1], in assay [4] and in assay [6] was inactive. Moreover, in assay [2], the fluorescence, percent of control (lower = inhibition) is 36.5%. The molecule further returned a GTP binding, percent of control in assay [3] of 47.3%. In addition, the GTP binding signal, raw median fluorescence (lower = inhibition) (MCF (arbitrary fluorescence units)) in assay [5] is 120.

Consider `Cn1c(=O)c2cc(S(=O)(=O)NCCC(=O)NCc3ccccc3Cl)ccc2n(C)c1=O`, for which the molecule was classed as inactive in assay [1], in assay [4] and in assay [6]. In addition, the fluorescence, percent of control (lower = inhibition) in assay [2] was 64%. Further, the GTP binding, percent of control in assay [3] is 109%. The GTP binding signal, raw median fluorescence (lower = inhibition) (MCF (arbitrary fluorescence units)) in assay [5] is 122.

`Cc1nc2c(ccc3nc(NC(=O)c4ccc(S(=O)(=O)N(C)C)cc4)sc32)s1`: the result in assay [1], in assay [4] and in assay [6] was inactive. Besides, in assay [2], the fluorescence, percent of control (lower = inhibition) is 79.8%. Further, in assay [3], the GTP binding, percent of control turned out to be 151%. In addition, the GTP binding signal, raw median fluorescence (lower = inhibition) (MCF (arbitrary fluorescence units)) in assay [5] was 159.

Take `CCCCCCNc1cc2n(c(=O)n1)CCc1cc(OC)c(OC)cc1-2`: the molecule was classed as inactive in assay [1], in assay [4] and in assay [6]. In assay [2], the fluorescence, percent of control (lower = inhibition) is 44.7%. The molecule further returned a GTP binding, percent of control in assay [3] of 104%. This molecule also displayed a GTP binding signal, raw median fluorescence (lower = inhibition) (MCF (arbitrary fluorescence units)) in assay [5] of 128.

For `COc1ccc(/C=N/NC(=O)CSc2n[nH]c(=O)[nH]c2=O)cc1`, the result in assay [1], in assay [4] and in assay [6] was inactive. Besides, the fluorescence, percent of control (lower = inhibition) in assay [2] came to 53.1%. In assay [3], this molecule returned a GTP binding, percent of control of 69.6%. In assay [5], this molecule came in with a GTP binding signal, raw median fluorescence (lower = inhibition) (MCF (arbitrary fluorescence units)) of 0.

Regarding `COc1cc(N2CCCC2)c(OC)cc1/C=c1/sc2nc3ccccc3n2c1=O`, the molecule was classed as inactive in assay [1], in assay [4] and in assay [6]. Further, the fluorescence, percent of control (lower = inhibition) in assay [2] came to 76%. The molecule further had a GTP binding, percent of control in assay [3] of 82%. The molecule further displayed a GTP binding signal, raw median fluorescence (lower = inhibition) (MCF (arbitrary fluorescence units)) in assay [5] of 195.

`COc1cccc(N2CCN(C(=O)c3cccn4c(=O)c5c(C)c(C)sc5nc34)CC2)c1`: the call in assay [1], in assay [4] and in assay [6] was inactive. For the same molecule, the fluorescence, percent of control (lower = inhibition) in assay [2] was found to be 32.1%. The molecule also showed a GTP binding, percent of control in assay [3] of 72.9%. Besides, the GTP binding signal, raw median fluorescence (lower = inhibition) (MCF (arbitrary fluorescence units)) in assay [5] worked out at 163.

Take `Nc1c(S(=O)(=O)c2cccc(Cl)c2)c2nc3ccccc3nc2n1/N=C/c1ccc(O)c(O)c1`: the molecule was called inactive in assay [1], in assay [4] and in assay [6]. Besides, the fluorescence, percent of control (lower = inhibition) in assay [2] worked out at 54.4%. The same molecule had a GTP binding, percent of control in assay [3] of 91.7%. For the same molecule, in assay [5], the GTP binding signal, raw median fluorescence (lower = inhibition) (MCF (arbitrary fluorescence units)) came out at 99.4.

With `COc1cc(N2CCCC2)c(OC)cc1/C=C(/C#N)c1cccc(F)c1`, the result in assay [1], in assay [4] and in assay [6] was inactive. Moreover, the fluorescence, percent of control (lower = inhibition) in assay [2] was determined as 137%. The GTP binding, percent of control in assay [3] is 214%. Also, the GTP binding signal, raw median fluorescence (lower = inhibition) (MCF (arbitrary fluorescence units)) in assay [5] came out at 210.

For `O=C(/C=C/c1ccccc1)NC(NC(=S)Nc1ccc(C(=O)O)cc1)C(Cl)(Cl)Cl` (configuration not stated), the molecule was called inactive in assay [1], in assay [4] and in assay [6]. Also, the fluorescence, percent of control (lower = inhibition) in assay [2] amounted to 35.2%. The molecule further registered a GTP binding, percent of control in assay [3] of 78.3%. In addition, the GTP binding signal, raw median fluorescence (lower = inhibition) (MCF (arbitrary fluorescence units)) in assay [5] was determined as 178.

Turning to `O=C(O)c1ccc(CNCc2cccc(Cl)c2)s1`, the call in assay [1], in assay [4] and in assay [6] was inactive. Besides, the fluorescence, percent of control (lower = inhibition) in assay [2] was 61.3%. In assay [3], this molecule gave a GTP binding, percent of control of 85.1%. In assay [5], this molecule showed a GTP binding signal, raw median fluorescence (lower = inhibition) (MCF (arbitrary fluorescence units)) of 32.6.

For `COc1ccc(-c2nnc(S/C(=C/c3ccc(Cl)cc3)C(=O)O)o2)cc1`, the molecule was classed as inactive in assay [1], in assay [4] and in assay [6]. For the same molecule, the fluorescence, percent of control (lower = inhibition) in assay [2] is 35.8%. Besides, the GTP binding, percent of control in assay [3] was 81.6%. In assay [5], this molecule yielded a GTP binding signal, raw median fluorescence (lower = inhibition) (MCF (arbitrary fluorescence units)) of 218.

Consider `OCCC1CN(Cc2cccc(O)c2)CCN1CCc1ccccc1` (configuration not stated), for which the molecule was classed as inactive in assay [1], in assay [4] and in assay [6]. The fluorescence, percent of control (lower = inhibition) in assay [2] was found to be 40.6%. In assay [3], this molecule displayed a GTP binding, percent of control of 90.6%. Moreover, the GTP binding signal, raw median fluorescence (lower = inhibition) (MCF (arbitrary fluorescence units)) in assay [5] came to 342.

Regarding `NS(=O)(=O)c1ccc(CCN2C(=O)/C(=C\c3ccc(Cl)cc3)SC2=S)cc1`, the outcome in assay [1], in assay [4] and in assay [6] was inactive. For the same molecule, the fluorescence, percent of control (lower = inhibition) in assay [2] is 29%. Further, the GTP binding, percent of control in assay [3] stood at 76.5%. Further, the GTP binding signal, raw median fluorescence (lower = inhibition) (MCF (arbitrary fluorescence units)) in assay [5] is 242.

In the case of `O=C(O)c1cc(C(=O)O)cc(-c2ccc(/C=c3/sc4nc5ccccc5n4c3=O)o2)c1`, the result in assay [1], in assay [4] and in assay [6] was inactive. The fluorescence, percent of control (lower = inhibition) in assay [2] came out at 30%. This molecule yielded a GTP binding, percent of control in assay [3] of 72.3%. Further, the GTP binding signal, raw median fluorescence (lower = inhibition) (MCF (arbitrary fluorescence units)) in assay [5] was found to be 185.
